# WRN inhibitor = WRN helicase (human) inhibition. WRN helicase unwinding, fluorescent forked duplex, kinetic. Potency, µM (titrated, usually from 114 µM), inactives show at the highest dose activity change, negative = inhibition, most hits filed as inhibitors. 360,000 compounds, 0.46% hits. AID 651768; also: potency is read from the fitted curve at half-maximal effect; % is scaled to controls: 0 for no effect and ±100 for the full control effect; nearly all actives have a fitted effect of over 55% in size
#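 Kinetic fluorescence helicase assay: unwinding of a quenched forked DNA duplex (100 nM final) with 2 mM ATP final raises red fluorescence (525/598 nm). Compounds sat 15 min at room temperature with 20 nM WRN beforehand.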
# Glioma ERSR ind = inducers of ER stress response in human glioma cells | U87-MG GRP78 promoter luciferase reporter, 16 h | Potency, µM, for the others: at the highest dose activation, actives largely listed as activators | 420,000 compounds, 0.02% hits | AID 602332; also: potency is read from the fitted curve at half-maximal effect; series mostly up to about 76 µM; % of control where 0% means no effect; nearly all actives have a fitted effect of over 35% in size
#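 Stably transfected U87-MG human glioma cells carrying a GRP78-based luminescent sensor were seeded at 1000 cells/well, pin-dosed with compounds and incubated 16 h. Luciferase reagent was then added, and end-point luminescence was read after 10 min at room temperature.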
# PI5P4K alpha inh = blocks human PI5P4K alpha kinase activity | PI5P4Kalpha enzyme, ADP-Glo luminescence, 60 min; active compounds read low | max response, % | P48426 | AID 652105 | 330,000 compounds, 1.2% hits; active = max response of -50% or lower; inconclusive = between -30% and -50%; inactive = -30% or higher; also: value at the top dose of about 77 µM; % is scaled to controls: 0 for no effect and ±100 for the full control effect
# Target sequence (P48426 whole entry, looked up): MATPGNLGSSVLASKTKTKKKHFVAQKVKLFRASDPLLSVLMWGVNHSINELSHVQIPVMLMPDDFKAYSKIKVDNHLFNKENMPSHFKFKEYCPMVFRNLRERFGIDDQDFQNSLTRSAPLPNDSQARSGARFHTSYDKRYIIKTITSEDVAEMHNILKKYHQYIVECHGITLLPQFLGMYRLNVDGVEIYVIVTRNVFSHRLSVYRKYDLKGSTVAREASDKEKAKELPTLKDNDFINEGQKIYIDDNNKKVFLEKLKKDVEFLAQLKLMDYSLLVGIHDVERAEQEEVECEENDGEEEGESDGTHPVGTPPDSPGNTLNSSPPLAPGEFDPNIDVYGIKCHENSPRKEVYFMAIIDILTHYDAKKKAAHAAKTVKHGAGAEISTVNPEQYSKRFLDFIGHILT
#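 Luminescence from ADP-Glo served as readout of PI5P4Kalpha activity in a qHTS format. Reaction: enzyme, substrate, compound, ATP at 5 microM final, 60 min at RT.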
# FEN1 inhibitor = blocks human flap endonuclease 1; P39748; Recombinant FEN1 flap cleavage, fluorescence, 15 min; Potency, µM (doses to about 114 µM), without a hit: top-dose activity change, negative = inhibition, usual class: inhibitors; 390,000 compounds, 0.35% hits; AID 588795; also: potency is read from the fitted curve at half-maximal effect; % is scaled to controls: 0 for no effect and ±100 for the full control effect; nearly all actives have a fitted effect of over 65% in size
#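 Read-out was taken twice, immediately and after 15 min, following addition of 50 nM substrate to 10 nM FEN1 that had sat with test compound for 15 min at room temperature. Curves came from a four-parameter Hill model.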
# Pin1 inhibitor = inhibitors of human Pin1 | Q13526 | AID 504891 | 390,000 compounds, 0.009% hits | Pin1 FP peptide displacement, HiFluor488, 10 min | Potency, µM (doses to about 115 µM), without a hit: top-dose activity, negative = inhibition, hits mostly inhibitors; active = well fitted inhibition curve with a large enough effect in the polarisation, with a control signal flat, not every such curve was filed as active; inconclusive = small, poorly fitted or top-dose-only effect, or effect the other way, or a change in a side signal; inactive = no such curve, though single readings can be large or run the other way; the % refers to the polarisation; also: potency is read from the fitted curve at half-maximal effect; % is scaled to controls: 0 for no effect and ±100 for the full control effect
# Target sequence (Q13526 whole entry, looked up): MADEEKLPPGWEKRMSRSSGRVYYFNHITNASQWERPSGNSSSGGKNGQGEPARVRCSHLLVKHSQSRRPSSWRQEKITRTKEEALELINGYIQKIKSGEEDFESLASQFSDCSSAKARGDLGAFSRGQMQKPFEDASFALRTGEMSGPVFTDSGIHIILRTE
# Tb PGK inh = T. brucei PGK inhibition | P07378 | AID 602233 | Potency, µM (titrated, usually from 57.5 µM), inactives show at the highest dose activity change, negative = inhibition, hits mostly inhibitors | PGK/GAPDH coupled, Kinase-Glo luminescence, 60 min | 380,000 compounds, 0.043% hits; also: potency is read from the fitted curve at half-maximal effect; % is scaled to controls: 0 for no effect and ±100 for the full control effect; nearly all actives have a fitted effect of over 60% in size
#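 Recombinant glycosomal PGK reaction used 1,3-bisphosphoglycerate generated in-well by GAPDH (100nM final) in 100mM TEA pH 7.6, 5mM MgCl2, 0.01% Tween-20. After 60 minutes at room temperature, ATP was read by Kinase-Glo Plus luminescence end-point.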
# Starred values were filed as active, the others as inactive; i = inactive; ? = inconclusive; . = not tested or not shown; [ ] = remark or other dose. Only some compounds are listed: those with a hit (about 1.3% of all), similar ones and a draw of the others. Unless noted, calls follow the shape of the dose curve; as a rule, active = well fitted curve in the direction sought with a large enough effect; inconclusive = small, poorly fitted or top-dose-only effect, or another doubt; inactive = no such curve, though single readings can be large; an effect the other way counts as inactive or inconclusive.
SMILES,WRN inhibitor,Glioma ERSR ind,PI5P4K alpha inh,FEN1 inhibitor,Pin1 inhibitor,Tb PGK inh
CN1C(=O)/C(=C/c2cccn2-c2ccc3ccccc3c2)C(=O)NC1=S,-35%[57.1 µM],0%,-78*,?,.,-16%
C/C(=N\NC(=S)Nc1ccccc1)c1c(O)n(C)c(=O)n(C)c1=O,-5%,9%,-53*,14%,-5%,5%
COc1ccc(/C=C2/C(=O)NC(=S)N(C3CC3)C2=O)cc1CN1C(=O)c2ccccc2C1=O,14µM*,-4%,-88*,-12%,3%,-2%
COc1cc(/C=C2/C(=O)NC(=O)N(c3ccccc3)C2=O)ccc1O,?,0%,-59*,3%,?,i
Cc1ccc(N2C(=O)/C(=C/c3ccc(CN(CCC#N)S(C)(=O)=O)o3)C(=O)NC2=S)cc1,50µM*,-5%,-71*,35µM*,?,?
CC[n+]1c(/C=C/N(C)c2ccccc2)sc2ccc(Cl)cc21,50µM*,-2%,.,?,1%,-5%
CCN(CC)C(=O)c1c(C)[nH]c(=S)c(C#N)c1-c1ccco1,50µM*,-4%,-96*,0%,17%,3%
COc1ccc(NC(=O)CSc2oc(-c3cccs3)nc2S(=O)(=O)c2ccccc2)c(OC)c1,.,-2%,.,-5%,34%,8%
N#CC(C#N)=NNc1ccc([N+](=O)[O-])cc1,-4%,-1%,-20,11%,41%,-11%
C[C@H]1[C@@H]2Cc3ccc(O)cc3[C@]1(C)CCN2CCc1ccccc1,.,-4%,.,.,.,.
Cc1cccc(N2C(=O)NC(=O)/C(=C\c3ccc(N4CCOCC4)cc3)C2=O)c1,?,-1%,?,-3%,-14%,-6%
COc1cccc2c1C(=O)c1c(O)c3c(c(O)c1C2=O)C[C@@](O)(C(=O)CO)C[C@@H]3O[C@H]1C[C@H](N)[C@H](OC2CCCCO2)[C@H](C)O1 (some centres not stated),.,-5%,.,18µM*,.,.
CC(C)c1ccc(N=Nc2c(O)[nH]c(=O)[nH]c2=O)cc1,0%,0%,-21,-1%,52%,-1%
COc1ccccc1N1C(=O)NC(=O)/C(=C\c2cnn(-c3ccccc3)c2)C1=O,?,-10%,?,-3%,-4%,-12%
CCOc1cc(/C=C2/C(=O)NC(=O)N(c3ccc(CC)cc3)C2=O)ccc1OC(=O)c1cccs1,50µM*,0%,-70*,-1%,17%,-7%
Cc1ccc(S(=O)(=O)N(C)C[C@H]2Oc3c(NC(=O)Nc4cccc5ccccc45)cccc3C(=O)N([C@@H](C)CO)C[C@@H]2C)cc1,-9%,-3%,1,10%,15%,-5%
Cc1ccc(C(=O)c2cn(CC(=O)Nc3ccc(C(C)C)cc3)c3nc(C)ccc3c2=O)cc1,.,-4%,.,3%,30%,0%
O=C1NC(=O)N(Cc2ccco2)C(=O)/C1=C\c1cccn1CCOc1ccc(Cl)cc1,50µM*,-1%,-54*,-32%,-9%,-9%
CCc1ccc(N2C(=O)NC(=O)/C(=C/c3cccn3CCOc3ccc(C(C)CC)cc3)C2=O)cc1 (configuration not stated),-5%[57.1 µM],2%,-53*,-10%,?,.
Cc1ccc(/C=C2\C(=O)NC(=S)N(c3ccc(F)cc3)C2=O)o1,?,0%,-59*,?,?,-11%
O=c1[nH]c(=S)[nH]c(O)c1N=Nc1ccc(S(=O)(=O)N2CCc3ccccc32)cc1,-24%[57.1 µM],5%,-58*,-1%,75%,i
CCOc1ccc(-c2nc(CSCC(=O)NCCc3ccc(OCC)c(OCC)c3)c(C)o2)cc1,.,-5%,.,-4%,?,-10%
O=C1NC(=O)N(c2ccc3c(c2)OCO3)C(=O)/C1=C\c1ccc(-c2ccccc2C(=O)O)o1,56µM*,-4%,-52*,?,?,-19%
COc1cccc(N2C(=O)/C(=C/c3ccc(C)o3)C(=O)NC2=S)c1,?,-2%,-59*,?,?,.
COc1ccc(/C=C2/C(=O)NC(=O)N(c3ccccc3)C2=O)cc1CN1C(=O)c2ccccc2C1=O,-8%,1%,-53*,?,15%,3%
SMILES,WRN inhibitor,Glioma ERSR ind,PI5P4K alpha inh,FEN1 inhibitor,Pin1 inhibitor,Tb PGK inh
CCc1ccc(N2C(=O)NC(=O)/C(=C/c3cccn3CCOc3ccc(C)cc3)C2=O)cc1,-2%,7%,-24,1%,?,1%
O=c1[nH]c(=S)[nH]c(O)c1N=Nc1ccc(SC(F)F)cc1,-27%,-7%,-57*,-2%,?,-4%
C[C@]12CCC(=O)C=C1CC[C@@H]1[C@H]3CC[C@](C)(O)[C@@]3(C)CC[C@@H]12,.,-4%,.,.,.,.
Cc1cc(C)cc(N2C(=O)/C(=C\c3ccc(N4CCN(C)CC4)o3)C(=O)NC2=S)c1,-19%,3%,-9,?,?,-1%
CC1=C(O)C(=O)C=C2C1=CC=C1[C@]2(C)CC[C@@]2(C)C3C[C@](C)(C(=O)O)CC[C@@]3(C)CC[C@@]12C (some centres not stated),.,-12%,.,.,.,.
CCOc1ccc(N2C(=O)NC(=O)/C(=C\c3cc(OC)c(OC)cc3[N+](=O)[O-])C2=O)cc1,?,0%,-23,-4%,?,i
CC1=NNC(=O)C1Br (configuration not stated),28µM*,-3%,-14,-1%,2%,i
COc1cccc(N2C(=O)NC(=O)/C(=C/c3ccc4c(c3)Cc3ccccc3-4)C2=O)c1,45µM*,0%,?,?,8%,-5%
CC/C(=N\Nc1ccccc1)c1c(O)n(C)c(=O)n(C)c1=O,-8%,3%,-5,-8%,3%,3%
Cc1cccc(OCCn2cccc2/C=C2/C(=O)NC(=O)N(Cc3ccco3)C2=O)c1,?,4%,-57*,-33%,8%,-10%
O=C(c1ccccc1NS(=O)(=O)c1ccc(Br)cc1)N1CCOCC1,?,-5%,1,-5%,-10%,-2%

# Assay outcomes deposited in PubChem by National Center for Advancing Translational Sciences (NCATS).
